# Publication PMC4336329 (PLoS ONE, 2015)
# Among all 310,000 compounds or so, about 2,200 (0.71%) showed an effect of 50% or more. Effects have a minus sign here. This excerpt belongs to a sample that is enriched for strong results.
# Molecular target: human ether-à-go-go-related gene (hERG) potassium channel (human, UniProt Q12809)
# Test: primary screen, population patch clamp on CHO cells stably expressing hERG; higher = less effect of the substance
# human ether-à-go-go-related gene (hERG) potassium channel, sequence (Q12809 whole entry, looked up): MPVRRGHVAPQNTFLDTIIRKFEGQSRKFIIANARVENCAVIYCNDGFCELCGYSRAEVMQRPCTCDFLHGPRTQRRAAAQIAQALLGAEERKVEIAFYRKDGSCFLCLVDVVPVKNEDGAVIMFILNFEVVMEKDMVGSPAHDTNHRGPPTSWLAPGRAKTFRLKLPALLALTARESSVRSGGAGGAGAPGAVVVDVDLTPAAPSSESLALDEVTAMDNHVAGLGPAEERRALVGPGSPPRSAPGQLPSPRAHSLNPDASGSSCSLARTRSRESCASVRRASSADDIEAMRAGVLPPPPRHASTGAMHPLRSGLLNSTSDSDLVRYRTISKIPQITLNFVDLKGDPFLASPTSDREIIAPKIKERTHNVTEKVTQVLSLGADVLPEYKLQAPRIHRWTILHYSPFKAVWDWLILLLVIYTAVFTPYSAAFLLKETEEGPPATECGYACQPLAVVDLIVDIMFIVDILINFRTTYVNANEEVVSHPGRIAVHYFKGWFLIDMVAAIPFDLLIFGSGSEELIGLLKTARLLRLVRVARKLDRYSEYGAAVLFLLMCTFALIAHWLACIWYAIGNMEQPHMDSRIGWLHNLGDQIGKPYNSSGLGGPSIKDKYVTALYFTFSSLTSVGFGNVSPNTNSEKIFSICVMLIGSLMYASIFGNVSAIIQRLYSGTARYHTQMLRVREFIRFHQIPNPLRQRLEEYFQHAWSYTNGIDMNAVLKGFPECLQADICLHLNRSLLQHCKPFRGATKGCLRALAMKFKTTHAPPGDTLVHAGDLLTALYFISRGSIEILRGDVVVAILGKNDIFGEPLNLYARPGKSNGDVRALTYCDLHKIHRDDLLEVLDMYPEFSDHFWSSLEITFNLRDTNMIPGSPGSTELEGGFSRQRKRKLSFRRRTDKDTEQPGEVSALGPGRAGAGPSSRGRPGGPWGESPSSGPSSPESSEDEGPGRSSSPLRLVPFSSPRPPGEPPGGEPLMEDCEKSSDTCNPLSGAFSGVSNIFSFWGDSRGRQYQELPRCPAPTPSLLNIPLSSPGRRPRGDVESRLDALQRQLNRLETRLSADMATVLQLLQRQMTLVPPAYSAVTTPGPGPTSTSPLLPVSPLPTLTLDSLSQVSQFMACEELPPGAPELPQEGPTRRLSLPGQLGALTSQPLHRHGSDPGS
row,SMILES,"hERG current change (%, negative = inhibition) at 1uM [%]"
1,CCOC(=O)c1cc2[nH]c3ccccc3c2[n+](-c2ccc([N+](=O)[O-])cc2)c1N.O=C([O-])C(F)(F)F,-13.8
2,O=C(CSCc1ccccn1)Nc1ccccc1,-0.275
3,COc1ccc(CN2C3CCCC2CC(NC(=O)Nc2ccccc2)C3)cc1 (stereo not drawn),-64
4,CCOC(=O)CSc1nc2ccccc2c(=O)n1Cc1ccco1,0.785
5,CC1Cn2c(nnc2C23CC4CC(CC(C4)C2)C3)S1 (stereo not drawn),7.65
6,CN1CCN(C(=O)CCC(=O)NCc2ccc(F)cc2)CC1,9.84
7,COCCn1nnnc1C(c1ccccc1OC)N1CCN(c2ccccc2)CC1.Cl (stereo not drawn),6.17
8,COc1ncnc2c1oc1nc(CC(C)C)c3c(c12)CC(C)(C)OC3,-10.6
9,Cc1ccc(NC(=O)c2c3c(nc4ccccc24)CCC3)cc1,7.04
10,Cc1cc([N+](=O)[O-])nn1CC(=O)NNC(=S)Nc1ccc([N+](=O)[O-])cc1,11.8
11,CCCc1cc(C(=O)Nc2ccc(Cl)cn2)cs1,9.72
12,CC(C(=O)NC(N)=O)N1C(=O)NC(c2ccccc2)(c2ccccc2)C1=O (stereo not drawn),-0.156
13,O=C(NCc1ccon1)c1ccc(OC2CCN(CCc3ccccc3)CC2)cc1,-26
14,Cc1[nH]c2ccc(Br)cc2c(=S)c1C/C=C/Cl,5.3
15,COc1cccc(NC(=O)C2c3cc(OC)c(OC)cc3C(=O)N(C)C2c2cccnc2)c1 (stereo not drawn),1.83
16,Cc1cc(N2CCN(c3ccc(C(F)(F)F)cc3[N+](=O)[O-])CC2)c2ccccc2n1,-64.2
17,Cc1sc2nc(CN3CCCC3)nc(N3CCN(S(=O)(=O)c4cccs4)CC3)c2c1C,-65.2
18,CC(C)Cn1c(N)c(C(=O)NCCN2CCOCC2)c2nc3ccccc3nc21,-71.5
19,C=CCn1c(SCC(=O)Nc2sccc2C(N)=O)nc2ccc(Cl)cc2c1=O,1.53
20,CCCCn1c(N)c(N(CC(C)C)C(=O)C2CCN(S(=O)(=O)c3ccc(C)cc3C)CC2)c(=O)[nH]c1=O,2.62
21,CCc1nnc(NC(=O)C2CCCN2C(=O)Nc2ccc(C)cc2)s1 (stereo not drawn),8.89
22,O=C(C[n+]1ccc(C(=O)NCc2ccccc2)cc1)c1ccc(OC(F)F)cc1.[Br-],-81.2
23,O=C(CCN1C(=O)C2C3CCC(C3)C2C1=O)Nc1cccc(Cl)c1 (stereo not drawn),4.67
24,O=C(NCc1cc([N+](=O)[O-])ccc1O)c1cccnc1Sc1ccc(Cl)cc1,16.3

row,SMILES,"hERG current change (%, negative = inhibition) at 1uM [%]"
1,CSc1ccccc1OCc1cc(C(=O)NCC(C)(C)N2CCOCC2)no1,-72.2
2,O=C(COC(=O)c1ccc[nH]c1=O)Nc1ccc2c(c1)OC(F)(F)O2,9.4
3,Cc1ccccc1C(=O)Nc1ccnn1C1CCN(Cc2cnn(C)c2)CC1,-1.26
4,CCc1nn(CC(=O)NCCCN2CCOCC2)c(=O)c2cc3sccc3n12,15.6
5,Cc1cc(C)cc(NC(=O)CCNS(=O)(=O)c2ccc3c(c2)oc(=O)n3C)c1,9.33
6,COCc1cc(CN2CCN(CCc3ccccc3)C(CCO)C2)ccc1OC (stereo not drawn),-32.3
7,COc1cccc2sc(NN)nc12,0.731
8,Cl.OCCCN1CCN(CCCOc2ccccc2-c2ccccc2)CC1,-57.7
9,CN(C)CCSCc1nnc2n1-c1ccc(Cl)cc1C(c1ccccc1Cl)=NC2.c1ccccc1,-51.9
10,Cc1ccc2c(c1)nnn2C1CCN(CC(=O)c2ccc(Cl)cc2)CC1,-6.32
11,CCC(C)(C)c1ccc(OCCCC[n+]2ccc(C)cc2)c(C(C)(C)CC)c1.[Br-],-34.5
12,Nc1nc(/C=C/c2cccnc2)nc(-c2ccccc2O)n1,10.4
13,COCCN1Cc2cccc(C(=O)NCc3ccccc3OC)c2C1=O,3.2
14,CCOC(=O)c1cc2c(=O)n3ccccc3nc2n(CCCOC)c1=NC(=O)c1cccnc1,-18.4
15,COc1ccc(CCN(C)C/C=C/c2ccccc2)cc1OC,-43.3
16,O=C(COc1ccc(Br)cc1CNC1CCCCC1)NCCc1ccccc1,-59
17,COc1ccc(CN2CCC(C(=O)Nc3ccc(Oc4ccccc4)nc3)CC2)cc1F,-37.8
18,COc1cccc(-c2noc(CCC(=O)NC3CCCCC3)n2)c1,0.894
19,COc1ccc(NC(=S)N(CCCN2CCOCC2)C(C)c2cc3ccccc3o2)cc1 (stereo not drawn),-63.1
20,COc1cccc(NC(=O)C2CCCO2)c1 (stereo not drawn),11.7
21,CCOC(=O)c1c(NC(=O)c2ccccc2C(=O)O)sc2c1CCC2,2.17
22,Cc1ccccc1CC1(CO)CCCN(C(=O)c2ccccc2N(C)C)C1 (stereo not drawn),10.9
23,COc1ccccc1NC(=O)c1ccc(S(=O)(=O)NCc2ccco2)cc1,13.8
24,O=c1c2cccc3c2c(nn1CN1CCOCC1)-c1ccccc1-3,-15.3

row,SMILES,"hERG current change (%, negative = inhibition) at 1uM [%]"
1,O=C(c1cccs1)N1CCN(C(=O)N2CCOCC2)CC1,15.2
2,Cc1cc(OCC(=O)Nc2ccc3oc(-c4ccncc4)nc3c2)ccc1Cl,9.6
3,CC(C(=O)Nc1cccc([N+](=O)[O-])c1)N1CCN(C/C=C/c2ccccc2)CC1 (stereo not drawn),-74.2
4,CC1CCN(CCOc2ccc(C(=O)c3ccccc3)cc2)CC1.O=C(O)C(=O)O,3.49
5,CN(CCNC(=O)c1ccc(CS(=O)(=O)c2ccc(Br)cc2)o1)CCc1ccccc1,-42
6,CCOC(=O)C1(CCc2ccccc2)CCN(Cc2csc(C(C)=O)c2)CC1,-33.6
7,COc1ccc(Cc2n[nH]c(=S)n2NC(=O)Nc2ccc(Cl)c(Cl)c2)cc1,10.2
8,Cc1ccc2nc(N3CCN(C)CC3)c(C#N)cc2c1,-10
9,Cc1ccc(Cn2c(=N)c(C(=O)NCC3CCCO3)cc3c(=O)n4cccc(C)c4nc32)cc1 (stereo not drawn),-85.9
10,COC(=O)CN1C(=O)Nc2ccc(Br)cc2C1c1ccccc1Cl (stereo not drawn),-8.8
11,CCOc1ccc(S(=O)(=O)N(CC(=O)NCc2ccncc2)c2ccc(C)cc2)cc1,-14.6
12,COc1cc2ccccc2cc1C(=O)N(CCN(C)C)c1nc2c(OC)ccc(OC)c2s1.Cl,14
13,COCCCn1c(=O)/c(=C\c2ccccc2OC(F)F)s/c1=C(/C#N)C(=O)N1CCOCC1,9.19
14,O=C(CCC1COc2ccccc2O1)NCC1COc2ccccc2O1 (stereo not drawn),6.41
15,N#Cc1ncc(-c2ccc3c(c2)OCCOCCOCCOCCO3)nc1C#N,-63.6
16,O=C(c1ccco1)N1CCN(Cc2cc(=O)c(OCc3ccc([N+](=O)[O-])cc3)co2)CC1,-29.4
17,O=C(NCCN1CCOCC1)/C(=C/c1ccc(F)cc1)NC(=O)c1ccccc1,-58.4
18,Cc1ccc(S(=O)(=O)NCCC(=O)NC2CCCC2)cc1,1.28
19,COc1ccc(-n2c(=O)c3c4c(sc3n3c(=S)[nH]nc23)CCC4)cc1,9.01
20,O=C(CSc1nc2ccccc2c(=O)n1Cc1ccco1)NCCN1C(=O)CSC1=O,-56
21,COC(=O)COc1cc(C)cc2oc(=O)c3c(c12)CCCC3,-4.18
22,COc1ccc(CN2CCC(n3nccc3NC(=O)CCOc3ccccc3)CC2)cc1C,-16.2
23,O=C(CSc1nnc(-c2ccccn2)n1Cc1ccccc1)Nc1ccc2c(c1)OCO2,7.03
24,CCOc1ccc(CSC2=NCCN2)cc1[N+](=O)[O-].Cl,-71

row,SMILES,"hERG current change (%, negative = inhibition) at 1uM [%]"
1,CCOC(=O)c1[nH]ncc1CN1CCCC(C(=O)c2cc(Cl)ccc2OC)C1 (stereo not drawn),-29.9
2,OCCC1CN(Cc2nc(-c3ccccc3)cs2)CCN1CCc1ccccc1 (stereo not drawn),-42.8
3,CCOc1ccc2nc(NC(=O)Cc3cccs3)sc2c1,6.15
4,C/C(=N\O)c1ccc2c(c1)OCCO2,12.6
5,CC(C)Cc1cc(CN2CCC(CO)(Cc3cccc(C(F)(F)F)c3)CC2)[nH]n1,-66
6,O=C(Nc1ccccc1)/C(=C\c1cccs1)NC(=O)c1ccccc1,14.9
7,Cc1c(C(=O)Nc2ccc(S(=O)(=O)N(C)C3CCN(C)CC3)cc2)oc2ccccc12,3.99
8,Cc1ccc(CSc2ccc3nnc(-c4cccnc4)n3n2)cc1,-70.6
9,CCOC(=O)C1(CCCc2ccccc2)CCN(S(C)(=O)=O)CC1,5.98
10,COc1ccccc1NC(=O)CSc1nnc(C2CCCCC2)n1-c1ccccc1,2.23
11,COc1cc(/C=C2\C(=N)N3N=CSC3=NC2=O)ccc1OS(=O)(=O)c1ccccc1,6.08
12,CCCCC(=O)Nc1ccc2c(c1)nc(CN1CCN(C(=O)OCC)CC1)n2C,13.1
13,Nc1c(C(=O)c2ccccc2)sc2snc(SCC(=O)c3ccccc3)c12,14.8
14,CCC1C(=O)CC(c2ccccc2)NC1c1ccccc1 (stereo not drawn),5.67
15,COc1ccc2c(c1)c1c(n2C(C)=O)C(OC(C)=O)=NCC1,2.42
16,OCCC1CN(Cc2cccn2-c2nccs2)CCN1C1CCCCC1 (stereo not drawn),-4.43
17,CN(C)CCCN(C(=O)c1ccc2c(c1)OCCO2)c1nc2ccc(Cl)cc2s1.Cl,-3.81
18,N#Cc1ccc(N2CCCNCC2)nc1,-90.9
19,CCCN(CCC)S(=O)(=O)c1ccc(NC(=O)c2cc(C(=O)OC)cc([N+](=O)[O-])c2)cc1,16.7
20,O=C(c1ccc(C(F)(F)F)cc1)C1CCCN(C(=O)c2csnn2)C1 (stereo not drawn),9.85
21,Cc1ccc(NC(=O)CCN2CCN(C/C=C/c3ccccc3)CC2)cc1C.Cl,-53.2
